# Measured values reported in PubChem BioAssay AID1159580 (chemical genetic matrix, 2015).
# “And” between values parts separate entries of the source, which are not always exact repeats. Identical values can stand only once. About 2,000 (36%) of roughly 5,500 compounds were called active. Not shown: some 18% with an inconclusive outcome. The list shows a part of the results. Unmarked numbers belong to inactive results. No stated cut-off is given here; in the data, active means normalized growth mostly below about 0.91 (no sharp cut-off); inconclusive means no clear call, values can overlap the other calls; inactive means mostly above about 0.92.
# Assay: chemical genetic growth profiling, strain panel (AID 1159580);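 further: tested at 20 µM; growth read once vehicle control cultures reached saturation at 30 °C; 1 = growth at the plate median or of vehicle wells; lower values mean less growth of the strain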
# Settings: S. cerevisiae deletion strains, growth OD
smiles,measurement,setting,value
CC(C)c1c(O)ccc2c1CCC1[C@@](C)(CO)CCC[C@]21C (stereo partly specified),normalized growth,"locus YAL013W, strain DEP1, hits give low values",0.978
same,normalized growth,"locus YAL021C, strain ccr4, hits give low values",1.01
same,normalized growth,"locus YAL026C, strain drs2, hits give low values",1.01
same,normalized growth,"locus YAL030W, strain snc1, hits give low values",1.01
same,normalized growth,"locus YBL061C, strain skt5, hits give low values",1.01
same,normalized growth,"locus YBR009C, strain hhf1, hits give low values",1.04
same,normalized growth,"locus YBR021W, strain FUR4, hits give low values",0.945
same,normalized growth,"locus YBR023C, strain chs3, hits give low values",1.03
same,normalized growth,"locus YBR171W, strain sec66, hits give low values",1.02
same,normalized growth,"locus YBR229C, strain ROT2, hits give low values",0.958
same,normalized growth,"locus YBR231C, strain swc5, hits give low values",1.02
same,normalized growth,"locus YBR279W, strain paf1, hits give low values",1.02
same,normalized growth,"locus YCL011C, strain gbp2, hits give low values",1.02
same,normalized growth,"locus YCL016C, strain dcc1, hits give low values",1.02
same,normalized growth,"locus YCL029C, strain bik1, hits give low values",0.941
same,normalized growth,"locus YCL069W, strain vba3, hits give low values",1.02
same,normalized growth,"locus YCR088W, strain abp1, hits give low values",1.02
same,normalized growth,"locus YDL005C, strain med2, hits give low values",1.02
same,normalized growth,"locus YDL035C, strain GPR1, hits give low values",0.964
same,normalized growth,"locus YDL040C, strain nat1, hits give low values",1.01
same,normalized growth,"locus YDL074C, strain BRE1, hits give low values",0.834
same,normalized growth,"locus YDL101C, strain DUN1, hits give low values",0.947
same,normalized growth,"locus YDL134C, strain PPH21, hits give low values",0.911
same,normalized growth,"locus YDL185W, strain tfp1, hits give low values",0.975
same,normalized growth,"locus YDL192W, strain arf1, hits give low values",0.92
same,normalized growth,"locus YDR001C, strain nth1, hits give low values",1.01
same,normalized growth,"locus YDR069C, strain doa4, hits give low values",1
same,normalized growth,"locus YDR101C, strain arx1, hits give low values",0.967
same,normalized growth,"locus YDR137W, strain rgp1, hits give low values",0.885
same,normalized growth,"locus YDR150W, strain NUM1, hits give low values",0.983
same,normalized growth,"locus YDR159W, strain sac3, hits give low values",1.02
same,normalized growth,"locus YDR162C, strain NBP2, hits give low values",0.79 (active)
same,normalized growth,"locus YDR195W, strain ref2",1.05
same,normalized growth,"locus YDR297W, strain sur2, hits give low values",1.02
same,normalized growth,"locus YDR318W, strain mcm21, hits give low values",0.911 (active)
same,normalized growth,"locus YDR334W, strain swr1, hits give low values",1.03
same,normalized growth,"locus YDR335W, strain msn5, hits give low values",1.03
same,normalized growth,"locus YDR388W, hits give low values",0.957
same,normalized growth,"locus YDR392W, strain spt3, hits give low values",0.991
same,normalized growth,"locus YDR502C, strain sam2, hits give low values",0.898 (active)
same,normalized growth,"locus YEL003W, strain gim4, hits give low values",1.01
same,normalized growth,"locus YEL037C, strain rad23, hits give low values",1.02
same,normalized growth,"locus YEL061C, strain CIN8 (second series), hits give low values",1.03
same,normalized growth,"locus YEL061C, strain CIN8, hits give low values",0.971
same,normalized growth,"locus YER015W, strain faa2, hits give low values",1.02
same,normalized growth,"locus YER016W, strain bim1, hits give low values",1.01
same,normalized growth,"locus YER110C, hits give low values",0.971
same,normalized growth,"locus YER111C, strain swi4, hits give low values",1.04
same,normalized growth,"locus YER155C, strain BEM2 (second series), hits give low values",1.03
same,normalized growth,"locus YER155C, strain BEM2, hits give low values",0.966
same,normalized growth,"locus YER167W, strain BCK2, hits give low values",0.949
same,normalized growth,"locus YFR010W, strain ubp6, hits give low values",1.03
same,normalized growth,"locus YGL078C, strain dbp3, hits give low values",0.961
same,normalized growth,"locus YGL086W, strain mad1, hits give low values",0.898 (active)
same,normalized growth,"locus YGL167C, strain pmr1, hits give low values",1.01
same,normalized growth,"locus YGL173C, strain kem1, hits give low values",1.02
same,normalized growth,"locus YGL227W, strain vid30, hits give low values",1.02
same,normalized growth,"locus YGL240W, strain doc1, hits give low values",1.01
same,normalized growth,"locus YGL248W, strain PDE1, hits give low values",0.924
same,normalized growth,"locus YGL253W, strain hxk2, hits give low values",1.01
same,normalized growth,"locus YGR078C, strain PAC10, hits give low values",0.889
same,normalized growth,"locus YGR135W, strain pre9, hits give low values",0.93
same,normalized growth,"locus YGR252W, strain gcn5, hits give low values",0.88
same,normalized growth,"locus YHR013C, strain ard1, hits give low values",1.03
same,normalized growth,"locus YHR027C, strain rpn1, hits give low values",1.03
same,normalized growth,"locus YHR030C, strain SLT2, hits give low values",1.04
same,normalized growth,"locus YHR079C, strain IRE1 (second series), hits give low values",0.96
same,normalized growth,"locus YHR079C, strain IRE1, hits give low values",1.07
same,normalized growth,"locus YHR094C, strain hxt1, hits give low values",0.958
same,normalized growth,"locus YHR129C, strain ARP1, hits give low values",0.949
same,normalized growth,"locus YHR142W, strain chs7, hits give low values",1.01
same,normalized growth,"locus YHR200W, strain rpn10, hits give low values",0.931
same,normalized growth,"locus YIL066C, strain RNR3, hits give low values",0.94
same,normalized growth,"locus YIL073C, strain SPO22, hits give low values",0.871
same,normalized growth,"locus YIL125W, strain kgd1, hits give low values",0.973
same,normalized growth,"locus YIR030C, strain dcg1, hits give low values",0.954
same,normalized growth,"locus YJL092W, strain hpr5, hits give low values",1.01
same,normalized growth,"locus YJL095W, strain BCK1 (second series), hits give low values",1
same,normalized growth,"locus YJL095W, strain BCK1, hits give low values",0.811 and 1.03
same,normalized growth,"locus YJL115W, strain asf1, hits give low values",1.03
same,normalized growth,"locus YJL129C, strain trk1, hits give low values",0.961
same,normalized growth,"locus YJL134W, strain LCB3, hits give low values",0.973
same,normalized growth,"locus YJL154C, strain vps35, hits give low values",1.01
same,normalized growth,"locus YJL164C, strain tpk1, hits give low values",1.02
same,normalized growth,"locus YJL166W, strain qcr8, hits give low values",1.01
same,normalized growth,"locus YJL168C, strain set2, hits give low values",0.957
same,normalized growth,"locus YJL187C, strain SWE1 (second series), hits give low values",0.918
same,normalized growth,"locus YJR066W, strain TOR1, hits give low values",1.01
same,normalized growth,"locus YKL009W, strain mrt4, hits give low values",0.91
same,normalized growth,"locus YKL068W, hits give low values",0.965
same,normalized growth,"locus YKL085W, strain MDH1 (second series), hits give low values",0.961
same,normalized growth,"locus YKL085W, strain MDH1, hits give low values",0.961
same,normalized growth,"locus YKL160W, strain elf1, hits give low values",1.02
same,normalized growth,"locus YKL190W, strain CNB1, hits give low values",0.979
same,normalized growth,"locus YKR001C, strain vps1, hits give low values",0.895 (active)
same,normalized growth,"locus YKR026C, strain gcn3, hits give low values",1.02
same,normalized growth,"locus YKR091W, strain srl3, hits give low values",1.01
same,normalized growth,"locus YLL001W, strain dnm1, hits give low values",1.01
same,normalized growth,"locus YLL026W, hits give low values",1.01
same,normalized growth,"locus YLL041C, strain sdh2, hits give low values",1.03
same,normalized growth,"locus YLR027C, strain aat2, hits give low values",0.999
same,normalized growth,"locus YLR039C, strain RIC1, hits give low values",0.443 (active)
same,normalized growth,"locus YLR058C, strain SHM2, hits give low values",0.944
same,normalized growth,"locus YLR102C, strain apc9, hits give low values",0.959
same,normalized growth,"locus YLR113W, strain HOG1, hits give low values",0.996
same,normalized growth,"locus YLR221C, strain rsa3, hits give low values",1.01
same,normalized growth,"locus YLR258W, strain gsy2, hits give low values",1.03
same,normalized growth,"locus YLR262C, strain YPT6 (second series), hits give low values",0.842 (active)
same,normalized growth,"locus YLR262C, strain YPT6, hits give low values",0.397 (active)
same,normalized growth,"locus YLR268W, strain sec22, hits give low values",0.926
same,normalized growth,"locus YLR320W, strain mms22, hits give low values",1.01
same,normalized growth,"locus YLR330W, strain CHS5, hits give low values",0.951
same,normalized growth,"locus YLR342W, strain FKS1, hits give low values",1.01
same,normalized growth,"locus YLR357W, strain rsc2, hits give low values",1.08
same,normalized growth,"locus YLR370C, strain arc18, hits give low values",1.03
same,normalized growth,"locus YLR371W, strain rom2, hits give low values",0.97
same,normalized growth,"locus YLR384C, strain iki3, hits give low values",1.03
same,normalized growth,"locus YLR418C, strain cdc73, hits give low values",0.725 (active)
same,normalized growth,"locus YML016C, strain PPZ1, hits give low values",0.97
same,normalized growth,"locus YML032C, strain rad52, hits give low values",0.909
same,normalized growth,"locus YML120C, strain ndi1, hits give low values",1.02
same,normalized growth,"locus YML124C, strain tub3, hits give low values",0.959
same,normalized growth,"locus YMR058W, strain fet3, hits give low values",1.02
same,normalized growth,"locus YMR078C, strain ctf18, hits give low values",0.928
same,normalized growth,"locus YMR125W, strain sto1, hits give low values",1.03
same,normalized growth,"locus YMR129W, hits give low values",1.02
same,normalized growth,"locus YMR205C, strain PFK2, hits give low values",1.01
same,normalized growth,"locus YMR223W, strain ubp8, hits give low values",0.914
same,normalized growth,"locus YMR231W, strain pep5, hits give low values",1.04
same,normalized growth,"locus YMR307W, strain GAS1, hits give low values",0.7
same,normalized growth,"locus YNL067W, strain RPL9B, hits give low values",0.939
same,normalized growth,"locus YNL071W, strain lat1, hits give low values",1.02
same,normalized growth,"locus YNL183C, strain NPR1, hits give low values",0.994
same,normalized growth,"locus YNL209W, strain ssb2, hits give low values",1.02
same,normalized growth,"locus YNL233W, strain BNI4, hits give low values",0.885
same,normalized growth,"locus YNL248C, strain rpa49, hits give low values",1.04
same,normalized growth,"locus YNL250W, strain rad50, hits give low values",0.965
same,normalized growth,"locus YNL271C, strain bni1, hits give low values",0.961
same,normalized growth,"locus YNL298W, strain CLA4, hits give low values",0.951
same,normalized growth,"locus YNL307C, strain MCK1, hits give low values",0.885 (active)
same,normalized growth,"locus YNL322C, strain KRE1 (second series), hits give low values",1.03
same,normalized growth,"locus YNR049C, strain mso1, hits give low values",1.01
same,normalized growth,"locus YNR052C, strain pop2, hits give low values",0.92
same,normalized growth,"locus YOL012C, strain htz1",1.16
same,normalized growth,"locus YOL147C, strain pex11, hits give low values",0.942
same,normalized growth,"locus YOR001W, strain rrp6, hits give low values",1.02
same,normalized growth,"locus YOR061W, strain CKA2, hits give low values",0.964
same,normalized growth,"locus YOR069W, strain VPS5, hits give low values",0.965
same,normalized growth,"locus YOR070C, strain gyp1, hits give low values",1.01
same,normalized growth,"locus YOR080W, strain dia2, hits give low values",1.02
same,normalized growth,"locus YOR083W, strain WHI5, hits give low values",1.02
same,normalized growth,"locus YOR106W, strain vam3, hits give low values",1.04
same,normalized growth,"locus YOR136W, strain idh2, hits give low values",0.966
same,normalized growth,"locus YOR144C, strain elg1, hits give low values",0.961
same,normalized growth,"locus YOR184W, strain ser1, hits give low values",0.778 (active)
same,normalized growth,"locus YOR231W, strain MKK1, hits give low values",1.03
same,normalized growth,"locus YOR265W, strain rbl2, hits give low values",1
same,normalized growth,"locus YOR270C, strain vph1, hits give low values",1.01
same,normalized growth,"locus YOR290C, strain snf2, hits give low values",1.04
same,normalized growth,"locus YOR316C, strain cot1, hits give low values",0.956
same,normalized growth,"locus YPL051W, strain arl3, hits give low values",1.02
same,normalized growth,"locus YPL055C, strain LGE1, hits give low values",0.887
same,normalized growth,"locus YPL078C, strain atp4, hits give low values",1.04
same,normalized growth,"locus YPL106C, strain sse1, hits give low values",1.07
same,normalized growth,"locus YPL240C, strain hsp82, hits give low values",1.01
same,normalized growth,"locus YPL256C, strain CLN2, hits give low values",1.08
same,normalized growth,"locus YPR119W, strain clb2, hits give low values",0.948
same,normalized growth,"locus YPR141C, strain kar3, hits give low values",0.955
same,normalized growth,"locus YPR163C, strain tif3, hits give low values",0.883 (active)
same,normalized growth,"locus YPR167C, strain met16, hits give low values",0.953
same,normalized growth,"strain wtn01, hits give low values",0.945
